25 compounds from PubChem BioAssay (Tox21) can be followed below.

Molecules are shown by their SMILES. Inconclusive results are not listed. A call without a number means that no potency is given here. Values without a mark were called inactive. Activity calls are given as the source filed them. The call rests on the fitted dose curve; in most records, active means well fitted cell-killing curve with a large enough effect in the repeat runs; inconclusive means weak or mixed curves, or effect the other way; inactive means flat fitted curve, though single readings scatter.

The nature of this assay: qHTS RealTime-Glo MT Cell Viability Assay in HEK293 cells - 16 hour (AID 1224872). Further: top concentration of the series differs between compounds; nearly all actives have a fitted effect of over 50% in size. The following applies: RealTime-Glo luminescence; series mostly up to 76.8 µM. The gist of the method: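 Quantitative high-throughput screen of the Tox21 10K library in HEK293: cells and RealTime-Glo reagents plated together, compound added at 5 h, luminescence monitored through 40 h at 37 C.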
Background: Quantitative high-throughput screening tests each substance at several concentrations.
Take `CCS(=O)(=O)c1ccc(OC)c(C(=O)OC)c1`: the Potency entry was “inactive”.
`Brc1c(NC2=NCCN2)ccc2nccnc12`: the Potency entry is “inactive”.
Still for that read-out and setting: the same measure for `COC(=O)CC(C)=O`: “inactive”.
For `NC(=O)c1ccc(N)cc1`, the Potency result is “inactive”.
For the compound `Cc1cnc(NS(=O)(=O)c2ccc(N)cc2)nc1`, the Potency entry was “inactive”.
On to `COc1nc(N)nc2c1ncn2[C@@H]1O[C@H](CO)[C@@H](O)[C@@H]1O`, for which the Potency result is “inactive”.
The same measure, in the same setting: the same measure for `CC(C)CNCC(C)C`: “inactive”.
With `O=C(c1ccccc1)C1CCCCC1`, the Potency result was “inactive”.
Still for that read-out and setting: to `CN1CCCC1` belongs “inactive”.
As to `CC(C)(O)C(=O)c1ccccc1`, the Potency result is “inactive”.
For the compound `COC(=O)c1ccc(C)cc1C1=NC(C)(C(C)C)C(=O)N1` (stereo not given), the Potency entry was “inactive”.
As to `CCCCC(CC)COC(=O)c1ccccc1O` (stereo not given), the Potency entry was “inactive”.
Turning to `Nc1cc(=O)[nH]c(N)n1`, the Potency result is “inactive”.
`O=C(O)CCCc1ccccc1`: the Potency entry is “inactive”.
The same measure, in the same setting: the same measure for `c1ccc([C@H]2CN3CCSC3=N2)cc1`: “inactive”; for `CCOC(=O)CCC(C)=O`: “inactive”.
In the case of `COc1ccc2c(c1)CCCC2=O`, the Potency result is “inactive”.
With `C[C@H](NC(CCc1ccccc1)C(=O)O)C(=O)N1CCC[C@H]1C(=O)O` (stereo not given in full), the Potency entry is “inactive”.
On to `CC(=O)OCC(=O)[C@@]1(O)CCC2C3CCC4=CC(=O)CC[C@]4(C)C3[C@@H](O)C[C@@]21C` (stereo not given in full), for which the Potency entry is “inactive”.
As for `C[C@](N)(Cc1ccc(O)cc1)C(=O)O`, the activity change, negative = cytotoxicity is 1.36% [at 6.97 µM].
Consider `COC(=O)NN`, for which the Potency entry is “inactive”.
With `CCCCCOC(=O)CCCCC`, the Potency result is “inactive”.
`CCCCCCCCCCCCCC=O`: the activity change, negative = cytotoxicity was 1.71% [at 6.97 µM].
In the case of `CC(=O)N(CC(O)CO)c1c(I)c(C(=O)NCCO)c(I)c(C(=O)NCC(O)CO)c1I` (stereo not given), the Potency result is “inactive”.
Take `CN1CC(=O)NC1=N`: the Potency entry was “inactive”.
